Screening data (PubChem BioAssay)
Only some compounds are listed: those with a hit (about 12% of all), similar ones and a draw of the others.
SARS PLpro yeast = SARS-CoV PLP inhibition in yeast | Potency, µM (highest dose often 32.9 µM), without a hit: at the highest dose activity, positive = growth rescue, hits mostly activators | S. cerevisiae expressing SARS-CoV PLpro, growth rescue | 330,000 tested, 0.19% active; calls by dose curve; also: 0% is about no effect; nearly all actives have a fitted effect of over 55% in size
Pf growth 96h = inhibits malaria parasite growth, 96 h; P. falciparum luciferase reporter growth, 96 h; Potency, µM (doses to about 28.7 µM), without a hit: top-dose activity change, negative = inhibition, actives largely listed as inhibitors; 320,000 tested, 6.9% active; also: % is scaled to controls: 0 for no effect and ±100 for the full control effect
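P. falciparum expressing integrated firefly luciferase grown in erythrocytes (2% hematocrit, 0.05% parasitemia final) with compounds for 96 hours at 37 C, 5% CO2. Growth inhibition read as loss of luminescence after adding luciferase detection reagent.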
Pf growth 48h = P. falciparum growth inhibition at 48 hours (one generation); P. falciparum luciferase growth in erythrocytes, 48 h; Potency, µM (series often up to 28.7 µM), for the others: top-dose activity change, negative = inhibition, usual class: inhibitors; 310,000 tested, 5.9% active; also: % is scaled to controls: 0 for no effect and ±100 for the full control effect
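Growth was read as firefly luciferase luminescence after a 48 h, 37 C, 5% CO2 exposure of compounds to reporter-bearing P. falciparum cultures (0.1% parasitemia, 2% hematocrit final) in Albumax-supplemented RPMI 1640.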
Sm TGR block = blocks Schistosoma mansoni thioredoxin glutathione reductase; AID 485364; Potency, µM (titrated, usually from 114 µM), without a hit: at the highest dose activity change, negative = inhibition, usual class: inhibitors; purified TGR, DTNB reduction, TNB absorbance 405 nm; 360,000 tested, 3% active; also: % is scaled to controls: 0 for no effect and ±100 for the full control effect; nearly all actives have a fitted effect of over 60% in size
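Kinetic colorimetric format: TGR-catalysed, NADPH-driven DTNB reduction monitored via TNB absorbance. Enzyme dispensed at 20 nM; compound exposure 15 min at room temperature before reaction start.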
Active calls of the source: *. Unless noted, calls follow the shape of the dose curve; as a rule, active = well fitted curve in the direction sought with a large enough effect; inconclusive = small, poorly fitted or top-dose-only effect, or another doubt; inactive = no such curve, though single readings can be large; an effect the other way counts as inactive or inconclusive. Potency is read from the fitted curve at half-maximal effect.

Screening COc1ccccc1C(=O)Nc1cc(Cl)ccc1O returned SARS PLpro yeast -3.7%, Pf growth 96h inconclusive, Pf growth 48h inconclusive and Sm TGR block 0.0%.
CCCN(CC(=O)Nc1ccc(F)c(F)c1F)C(=O)C1=COCCO1 was read as SARS PLpro yeast 1.7%, Pf growth 96h 60.8%, Pf growth 48h 8.8% and Sm TGR block -2.5%.
Screening COc1ccc2nc(NC3=NCCC3)sc2c1 returned SARS PLpro yeast -3.1%, Pf growth 48h 139.8% and Sm TGR block 12.1%.
Screening O=C1OCCC/C1=C\c1ccc2c(c1)OCO2 returned SARS PLpro yeast -2.8%, Pf growth 96h -0.1%, Pf growth 48h -24.4% and Sm TGR block -10.8%.
`Cc1cc(C)cc(OC(C)C(=O)Nc2ccc(S(=O)(=O)Nc3cc(C)nc(C)n3)cc2)c1` (configuration not stated) gave SARS PLpro yeast -12.2%, Pf growth 96h 13.1µM*, Pf growth 48h 1.4% and Sm TGR block -0.4%.
`CSc1ccccc1OCc1cc(C(=O)N2CCC(Oc3cccnc3)CC2)no1` gave Pf growth 96h inconclusive, Pf growth 48h 13.1µM* and Sm TGR block -0.9%.
`O=C(NCc1ccccn1)C1CC(c2ccc(F)cc2)=NO1` (configuration not stated) gave SARS PLpro yeast -2.5%, Pf growth 96h 2.94µM* and Sm TGR block -5.2%.
For COc1cc(NC(=S)NC(=O)c2c(OC)cccc2OC)ccc1NC(=O)c1cccs1 the results were SARS PLpro yeast 6.0%, Pf growth 96h 9.0%, Pf growth 48h 5.22µM* and Sm TGR block -28.7%.
CCc1ccccc1NC(=O)c1ccc(-c2csc(C)n2)cc1 was read as SARS PLpro yeast -4.2%, Pf growth 96h 53.2%, Pf growth 48h 69.2% and Sm TGR block 0.0%.
`COCC(C)n1c(SCC(=O)NCCC2=CCCCC2)nc2ccccc2c1=O` (configuration not stated) gave SARS PLpro yeast 15.6%, Pf growth 96h 8.28µM* and Sm TGR block -0.1%.
Screening O=C(Cc1cccc2ccccc12)N/N=C/c1ccncc1 returned SARS PLpro yeast -0.4%, Pf growth 96h 10.4µM*, Pf growth 48h 0.0% and Sm TGR block 0.0%.
Screening Cn1ncc2cc(NC(=S)NC(=O)c3ccccc3)ccc21 returned SARS PLpro yeast 2.6%, Pf growth 96h 77.0%, Pf growth 48h 97.9% and Sm TGR block 17.8µM*.
`CCCN(CC(=O)Nc1cc(Cl)cc(Cl)c1)CC(=O)Nc1ccc(F)c(F)c1F` gave SARS PLpro yeast -55.1%, Pf growth 96h 9.28µM*, Pf growth 48h inconclusive and Sm TGR block -1.4%.
Screening O=C(Oc1oc(-c2ccco2)nc1C=Nc1ccccc1)c1ccco1 returned SARS PLpro yeast -0.4%, Pf growth 96h 41.1%, Pf growth 48h 55.2% and Sm TGR block 1.58µM*.
Cc1ccccc1NC(=O)c1cccc(N2C(=O)C3C4CC(C(Br)C4Br)C3C2=O)c1 (configuration not stated) was read as SARS PLpro yeast 2.0%, Pf growth 96h 9.28µM*, Pf growth 48h -24.8% and Sm TGR block -4.1%.
Cc1nc(C)c(C(=O)OCC(=O)NCCc2ccc(F)cc2)s1 was read as SARS PLpro yeast 0.1%, Pf growth 96h -2.8%, Pf growth 48h -10.1% and Sm TGR block -11.9%.
Cc1nc2c(C(=O)NC(C)c3ccccc3)cnn2c(C)c1Cc1ccccc1 (configuration not stated) was read as Sm TGR block 10.4%.
Cn1c(=O)c2c(n3cnnc13)-c1ccccc1CC21CCCC1 was read as SARS PLpro yeast 27.0%, Pf growth 96h inconclusive, Pf growth 48h inconclusive and Sm TGR block 0.0%.
Screening CCCCOc1ccccc1NC(=O)CC1Nc2ccccc2NC1=O (configuration not stated) returned SARS PLpro yeast 10.8%, Pf growth 96h -6.4%, Pf growth 48h 1.65µM* and Sm TGR block inconclusive.
CCN1C(=O)[C@H]2[C@@H](c3ccc(-c4ccc(C(C)=O)cc4)cc3)N[C@@](Cc3ccccc3)(C(=O)OC)[C@H]2C1=O was read as SARS PLpro yeast -1.9%, Pf growth 96h 10.4µM*, Pf growth 48h 13.1µM* and Sm TGR block -23.6%.
Screening COC(=O)N/N=C\c1ccccc1OC/C=C/c1ccccc1 returned SARS PLpro yeast -3.4%, Pf growth 96h 9.28µM*, Pf growth 48h inconclusive and Sm TGR block -5.0%.
COc1ccc(CCNC(=O)C(=O)NCC2CCCN2S(=O)(=O)c2ccccc2)cc1 (configuration not stated) was read as SARS PLpro yeast 1.1%, Pf growth 96h 11.7µM*, Pf growth 48h -38.1% and Sm TGR block -7.4%.
For C[n+]1cccc2ccc3c(c21)OC(N)=C(C#N)C3c1ccccc1 (configuration not stated) the results were SARS PLpro yeast 1.2%, Pf growth 96h 7.38µM*, Pf growth 48h 3.7µM* and Sm TGR block -10.1%.
Screening COc1cccc(NC(=O)CSc2nnc3ccc(-c4ccccn4)nn23)c1 returned SARS PLpro yeast -2.8%, Pf growth 96h 42.4%, Pf growth 48h 12.4% and Sm TGR block -1.3%.
CC(=O)OC1N=C(c2ccccc2)c2ccccc2NC1=O (configuration not stated) was read as SARS PLpro yeast -3.5%, Pf growth 96h 14.7µM*, Pf growth 48h -25.1% and Sm TGR block 17.6%.
For COCc1[nH]c(=S)c(C#N)cc1C(=O)OC the results were SARS PLpro yeast -0.5%, Pf growth 96h inconclusive, Pf growth 48h -9.5% and Sm TGR block 20µM*.
Screening CN1CCN(CC(O)COc2ccc(Cl)cc2)CC1 (configuration not stated) returned SARS PLpro yeast 8.4%, Pf growth 96h 20.1% and Sm TGR block inconclusive.
COc1ccc(OC)c(C2NC(=O)NC(C)=C2C(=O)Nc2ccc(F)cc2)c1 (configuration not stated) was read as Sm TGR block -0.8%.
CC1CCc2c(sc(NC(=O)Cn3nc(C(=O)O)c4ccccc4c3=O)c2C#N)C1 (configuration not stated) was read as SARS PLpro yeast -1.8%, Pf growth 96h -12.9%, Pf growth 48h 0.0% and Sm TGR block 28.2µM*.
COc1cccc(NC(=O)CSc2nnc(Cc3cccn3C)n2-c2ccc(F)cc2)c1 was read as SARS PLpro yeast -4.3%, Pf growth 96h 4.15µM*, Pf growth 48h inconclusive and Sm TGR block inconclusive.
O=C(NCCc1ccccc1)C1CCN(S(=O)(=O)c2ccccc2)CC1 was read as SARS PLpro yeast 2.6%, Pf growth 96h -0.1% and Sm TGR block 0.4%.
Screening N#CC1=C(N)OC2=C(C(=O)CC(c3ccccc3)C2)C1c1cccnc1 (configuration not stated) returned SARS PLpro yeast 6.6%, Pf growth 96h inconclusive, Pf growth 48h -34.4% and Sm TGR block -8.2%.
`CCOC(=O)C1(Cc2cccc(OC)c2)CCN(Cc2cccn2-c2nccs2)CC1` gave SARS PLpro yeast -1.2%, Pf growth 96h inconclusive, Pf growth 48h 11.7µM* and Sm TGR block -7.4%.
For Cc1cccn2c(CNC3CCCc4ccccc43)c(C(=O)N3CCOCC3)nc12 (configuration not stated) the results were SARS PLpro yeast 0.1%, Pf growth 96h inconclusive, Pf growth 48h -22.1% and Sm TGR block -1.0%.
For CN(CC(=O)Nc1ccccc1Br)C(=O)c1ccc(-c2ccc(Cl)cc2)o1 the results were SARS PLpro yeast -3.5%, Pf growth 96h inconclusive, Pf growth 48h inconclusive and Sm TGR block -7.5%.
